Reference: the OligoGym collection

What follows are sequences tested against ZDHHC20 (assay: pooled miR-30 sensor sort-seq; sequence = guide strand). Conditions: shRNA.
For TTTTGCACGTGTATCTGTCAGT, the sensor-assay potency score (higher = more potent) was -0.551. TTGTTGTTCTATTTTTTCCAAC showed a sensor-assay potency score (higher = more potent) of -1.28. Work on TTCAGCTCCATTCTCCAGCCAC yielded a sensor-assay potency score (higher = more potent) of -0.374. TTTCTTGTTGTCTTTCTTGGCT showed a sensor-assay potency score (higher = more potent) of -0.0932. Work on TTGTAACAGAAGCTTGTTCTGG yielded a sensor-assay potency score (higher = more potent) of -0.283. TCTTGTTGTCTTTCTTGGCTGA gave a sensor-assay potency score (higher = more potent) of 0.533. Work on TTCTTCAGCTCCATTCTCCAGC yielded a sensor-assay potency score (higher = more potent) of -0.419.

The sequences below were run against ZDHHC24 in the same assay as above. Conditions: shRNA.
TGTGAGCAACATGAGCCAGGGA showed a sensor-assay potency score (higher = more potent) of -0.189. TTGCCGAAGCCCACGCAGCGGC gave a sensor-assay potency score (higher = more potent) of -1.27. TCTGCCTGTGAGCAACATGAGC showed a sensor-assay potency score (higher = more potent) of -1.73. With TAGCAGTAAGCCCAGCCCTGGC the sensor-assay potency score (higher = more potent) was -1.6. For TGCCAGAGACACTCTGCCTGTG, the sensor-assay potency score (higher = more potent) was -0.683. With AGACACTCTGCCTGTGAGCAAC the sensor-assay potency score (higher = more potent) was -2.01. TCCCATGGAAGAGCAGCCCAGC was tested, and the sensor-assay potency score (higher = more potent) was -1.99. TGAGCAACATGAGCCAGGGAAG was tested, and the sensor-assay potency score (higher = more potent) was -1.75. For TGAAGCAGCAGGCACAGGAAGG, the sensor-assay potency score (higher = more potent) was -1.8. In the case of TAGTTGCCGAAGCCCACGCAGC, the sensor-assay potency score (higher = more potent) is reported as -1.53. CCTGTGAGCAACATGAGCCAGG was tested, and the sensor-assay potency score (higher = more potent) was -2.43. Sequence TTGAGCAGCTGGAAGGCGGCCA has a sensor-assay potency score (higher = more potent) of -0.092.
